Source: article PMC12136788
Numbering of substitutions follows the chain as printed. The full ranking holds about 24,000 sequences; the median of “enrichment r” is about 0.99, and the highest 2% start at about 3.7. Many of the other results were omitted from the sample, so the highest values are more common in it than they were.

T1: UNK ZnF1-3 (human, UniProt Q9C0B0 31-174)
T1 sequence: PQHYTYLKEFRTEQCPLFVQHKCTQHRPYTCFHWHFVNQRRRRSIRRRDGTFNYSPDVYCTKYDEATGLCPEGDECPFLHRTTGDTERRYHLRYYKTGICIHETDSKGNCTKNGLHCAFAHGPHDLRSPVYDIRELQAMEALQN

B1: 83126405_83126525_1642_CDS_ENSMUSG00000058881_ENSMUST00000071233|mouse|control|control (ssRNA)
RNA: GGGAGUUCUACAGUCCGACGAUCCCGGGGAUCAAGGUGGCCAGAAAGCAUGGGGUCCCCAGGUACACUGGCCCUCUUCCUCGGGGGAGCUUGGGUAGCCGGAGCAUCCUGUUCACGCUUGCGUUUUUCCUGGCUCACCAGUAUCAACAGAGGAUUGAGCAUCA
B2: chr7:54825262:54825263:-_ENSG00000132432_ENST00000352861|hu_hu|hu_hu_hu_mus_False|18_38 (ssRNA)
RNA: GGGAGUUCUACAGUCCGACGAUCCUGCCGGCUGGGCUCCACAAACUGCAUUACCUGAUCCAUGUUUGUUGGAUGGCGGAUUGAGAGCGUAGAGACAACGUAGCACUGAGAGAACCGGAUGGAGGCCAACCGGAAGCUGGCAACCAACAGAGGAUUGAGCAUCA
B3: chr2:42543136:42543137:+_ENSG00000143924_ENST00000318522|hu_mus|FALSE|FALSE (ssRNA)
RNA: GGGAGUUCUACAGUCCGACGAUCAUCUACUGAGUAGCGCAUCACAGACAGCUGCUCAUUGCCAUCCGUGUGGAUUGACACCAGAUCUCUUGUUUCUGCAUCCAGAACAAACCACCUGCCUGAGUGCGUUCCAAUGGCUACCACCAACAGAGGAUUGAGCAUCA
B4: chr19:8913615:8913616:-_ENSMUSG00000071658_ENSMUST00000096259|mus_hu|mus_mus_mus_hu_False|48_78 (ssRNA)
RNA: GGGAGUUCUACAGUCCGACGAUCAGGGUACCAAAACCUUCUGCCUGAAAUGGGUGCCCCACCCUGCAGGGAGUUGCAGCUGAAAGUAUCCGUAGCAGAAGCAGUGACUAUACGAAAGGAGGCCCCUGGGGAGGGCCAGGCCAGCAACAGAGGAUUGAGCAUCA
B5: chr12:8945443:8945444:+_ENSMUSG00000020585_ENSMUST00000020909|mus_mus|motif|central (ssRNA)
RNA: GGGAGUUCUACAGUCCGACGAUCUGGAAACGUACAAAUGAGAAGCAUGCAACCAUCAUCUUCCACAGUCAAGUCAAACUGCGGUUUCUCUCUCUCUCCUGUUUCAUAGAGCUGGAAACUGCAGGUGUUAUACCCAACCUAUUCCAACAGAGGAUUGAGCAUCA
B6: 117863777_117864697_1263_CDS_ENSMUSG00000017715_ENSMUST00000132676|mouse|control|control (ssRNA)
RNA: GGGAGUUCUACAGUCCGACGAUCGCGGUCCUGGCGGUUGGUGAAGUAUGAGUCACUCAGGUUUGCACCACUCAGGAUGACGUUGUUGUCAAAGAGGUACACCUUGAUGUGCUGGAGGCCGAUGGUCUCAUUGAAGCGCUCAGGCAACAGAGGAUUGAGCAUCA
B7: 66332798_66333947_12362_CDS_ENSMUSG00000038664_ENSMUST00000042824|mouse|control|control (ssRNA)
RNA: GGGAGUUCUACAGUCCGACGAUCUUCACCACUUUCUGUCAAGGCCAUUGAGUGCCCAUCUGAGCCACAGGAAGUCACCAGCUGGGUCACCACAAAACCUUGUAGGGCUGAAAUCACAGUCAGCACAUGAAGGUCGUCUGAAUUCAACAGAGGAUUGAGCAUCA
B8: chr7:133639990:133639991:-_ENSMUSG00000032637_ENSMUST00000167759|mus_hu|FALSE|FALSE (ssRNA)
RNA: GGGAGUUCUACAGUCCGACGAUCGGUAGAGAGUUCUUUUACAUCUGUGGGGGCCAGGGAGAUCUUUGGAGAAGCUGGAGAAAUGGAGCCCACUCCAGGAUCUGAGACUGAUGAGGUCACAGGGAUGGAGGCUGAAGAGGUUGGCAACAGAGGAUUGAGCAUCA
B9: 53565353_53565853_12282_CDS_ENSG00000086758_ENST00000262854|human|control|control (ssRNA)
RNA: GGGAGUUCUACAGUCCGACGAUCCCCAUCAGCAAGGUGGGUCGUGGACUGCCGUAGGAUCUGGUUUAACACAGUGCGGUGAGUCUCUGCAAAGCGAAGGAACUUCUGUGUGUCAGGGGGCAGGCUUGAGGAGAUGUGCAUAGACAACAGAGGAUUGAGCAUCA
B10: chr15:43699750:43699751:-_ENSG00000067369_ENST00000382044|hu_hu|motif|central (ssRNA)
RNA: GGGAGUUCUACAGUCCGACGAUCACACUUCAGCACCGAGGCUGGGCAUGAGGGGUCCGUCACCACCACAUCAAAUACCCCGGAAGCAAUAUCUUUGUUAUGGGCACUUGAAUGGUGCUGCUUCACAGAGGCUGCACCACCAGUCAACAGAGGAUUGAGCAUCA
B11: chr6:41757443:41757444:+_ENSG00000214736_ENST00000398881|hu_mus|hu_hu_hu_mus_False|1_68 (ssRNA)
RNA: GGGAGUUCUACAGUCCGACGAUCGAACCGUGCAGAGGCAACAUCUCAGCCGACACUGGGGGAUGGGGGAACAAAAGGGGGGGGUUCAGGCAAGGAGAGGGAGUCAACUUCAGCUGCCACUCAGGUAGGAUCUUGUGGGGCACACAACAGAGGAUUGAGCAUCA
B12: chr6:41757443:41757444:+_ENSG00000214736_ENST00000398881|hu_mus|hu_hu_hu_mus_False|28_28 (ssRNA)
RNA: GGGAGUUCUACAGUCCGACGAUCGAACCGUGCAGAGGCAACAUCUCAGCCGACACUGGGGGAUGGGGGGGCAGUGGGGGGGGGUUCAGGCAAGGAGAGGGAGUCAACCCAUCUGAACACUCAGGUAGGAUCUUGUGGUCACAGCAACAGAGGAUUGAGCAUCA
B13: chr6:41757443:41757444:+_ENSG00000214736_ENST00000398881|hu_mus|hu_hu_hu_mus_False|28_38 (ssRNA)
RNA: B12 RNA with G98A, G100A, G102A, U103A, C104G, A105U, A106G
B14: chr6:41757443:41757444:+_ENSG00000214736_ENST00000398881|hu_mus|hu_hu_hu_mus_False|1_38 (ssRNA)
RNA: GGGAGUUCUACAGUCCGACGAUCGAACCGUGCAGAGGCAACAUCUCAGCCGACACUGGGGGAUGGGGGGGCAGUGGGGGGGGGUUCAGGCAAGGAGAAGAAAAGUGCUUCAGCUGCCACUCAGGUAGGAUCUUGUGGGGCACACAACAGAGGAUUGAGCAUCA
B15: chr10:77750680:77750681:-_ENSMUSG00000001211_ENSMUST00000139282|mus_hu|FALSE|FALSE (ssRNA)
RNA: GGGAGUUCUACAGUCCGACGAUCGCGGCGGUAGAGCUGCUUGCUGACCGGCCAGAGCGCCAGCGUGCACAGCUGGACGAAGUUGAUGACCAGACCACUCACCACGAAGACAAAGCCGACCAGCAGGUGCAGCACGAACUGGGUCAACAGAGGAUUGAGCAUCA
B16: chr6:41757443:41757444:+_ENSG00000214736_ENST00000398881|hu_mus|hu_hu_hu_mus_False|58_58 (ssRNA)
RNA: GGGAGUUCUACAGUCCGACGAUCGAACCGUGCAGAGGCAACAUCUCAGCCGACACUGGGGGAUGGGGGGGCAGUGGGAAACUAGGCAGGCAAGGAGAGGGAGUCAACUUCAGCUGCCACUCAGGUAGGAUCUUGUGGUCACAGCAACAGAGGAUUGAGCAUCA
B17: chr10:127876205:127876206:+_ENSMUSG00000025373_ENSMUST00000096386|mus_mus|FALSE|FALSE (ssRNA)
RNA: GGGAGUUCUACAGUCCGACGAUCGGGGCCACCGAGGCAACACAGACACCCUCUUGAGGCAGUGCCGUUCUGGAUCAGCAGAGCCAGACAGCAGCUUCCUGCUGAGUGUACGAACACCAGUGCUCUCACGCCCACCCCUUCCUUCAACAGAGGAUUGAGCAUCA
B18: chr6:41757443:41757444:+_ENSG00000214736_ENST00000398881|hu_mus|hu_hu_hu_mus_False|18_28 (ssRNA)
RNA: B12 RNA with C117U, A118C, C119A, U120A, C121A, A122C, G123U, G124U, U125C
B19: 112904347_112904467_7746_CDS_ENSMUSG00000036862_ENSMUST00000078482|mouse|control|control (ssRNA)
RNA: GGGAGUUCUACAGUCCGACGAUCUGUGGCCUCCAGGGUGAGCAGGGUGGAACCAGGGGGCAAAUCUUCAGACACAGCAACACGGUAGUGUGGCAAUGUGAAGCUUGGGGCAUGGUCAUUCUGGUCCUUCAGCUGCACAUGCACCAACAGAGGAUUGAGCAUCA
B20: chrX:40988281:40988282:+_ENSG00000124486_ENST00000378308|hu_mus|FALSE|FALSE (ssRNA)
RNA: GGGAGUUCUACAGUCCGACGAUCUUCAAUCUGUGGAGGAGCAUCACCUUGACCUUGCUCAUCAGGAGGAGUUGCAGGGGAAUUUUCAUUGGACGAAUCAGGCGAUGAAGUCUGAUUCUGUUGGAGGGGGGGCUGAGACUGUCCCAACAGAGGAUUGAGCAUCA
B21: chr6:17872010:17872011:+_ENSMUSG00000029534_ENSMUST00000127322|mus_mus|motif|central (ssRNA)
RNA: GGGAGUUCUACAGUCCGACGAUCUCACUGUCUCCUCUCUUCAGGAUGUGUUCUGGUGGGAGGAUUAAGCUUUUCAUUUCGGGUAGAUAUUUUGGCACGUGUGGAUUAAAUUCCACAGCUCUGUGGAUGGCUUCUACUGCAUUCCAACAGAGGAUUGAGCAUCA
B22: chr9:37441256:37441257:-_ENSG00000168795_ENST00000307750|hu_hu|FALSE|FALSE (ssRNA)
RNA: GGGAGUUCUACAGUCCGACGAUCAGGCCCAGCCUCUGGACUCAACAAAUAGGGGGCCUCACUCUCCAGCCUGCAGUCACUAGUGGUGUUUGGAAUAUUAUCAUCAUUGUUCUGAUUUGCAGUAAAGUUAUUUCCUCUGCUCUUCAACAGAGGAUUGAGCAUCA

molecular target: T1, UNK ZnF1-3; assay: nsRBNS (natural sequence RNA bind-n-seq); RBNS binding buffer (assumed for nsRBNS): 25 mM Tris pH 7.5, 150 mM KCl, 3 mM MgCl2, 0.01% Triton X-100, 500 ug/ml BSA, 20 U/ml SUPERase-In, 4 C; UNK is unkempt and MSI1 is Musashi-1; names of the RNAs are library labels; protein concentration not given here; high values mean tight binding

Binder | binding signal [enrichment R]
B1 | 0.53
B2 | 0.908
B3 | 0.836
B4 | 1.24
B5 | 0.736
B6 | 0.897
B7 | 0.824
B8 | 2.03
B9 | 1.49
B10 | 0.852
B11 | 3.16
B12 | 5.01
B13 | 3.96
B14 | 4.72
B15 | 0.809
B16 | 2.2
B17 | 1.13
B18 | 5.1
B19 | 1.43
B20 | 1.31
B21 | 0.937
B22 | 0.924
